Measurements as given in PubChem BioAssay (EPA / NIEHS).
Activity calls are given as the source filed them. The calls were made as follows: active = hit-call score of the fitted dose curve at least 0.9, where 1 is the maximum; inactive = score below 0.9.

experiment: ATG_CMV_CIS: Attagene CIS-FACTORIAL HepG2 Assay for human CMV (Internal Marker) (AID 2282928); settings: HepG2 CMV promoter reporter, transcription factor profiling; actives raise or lower the signal;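 also: endpoint acts as a background internal control marker rather than a target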
Procedure: ATG_CIS is a cell-based, multiplexed-readout assay that uses HepG2, a human liver cell line, with measurements taken at 24 hours after chemical dosing in a 24-well plate.ATG_CMV_CIS is one of 52 assay component(s) measured or calculated from the ATG_CIS assay. It is designed to make measurements of mRNA induction, a form of inducible reporter, as detected with fluorescence intensity signals by Reverse transcription polymerase chain reaction (RT-PCR) and Capillary electrophoresis technology.Data from the assay component ATG_CMV_CIS was analyzed into 1 assay endpoint. This assay endpoint, ATG_CMV_CIS, was analyzed with bidirectional fitting relative to DMSO as the negative control and baseline of activity. Using a type of inducible reporter, measures of mRNA for gain or loss-of-signal activity can be used to understand the background control at the transcription factor-level as they relate to the gene . Furthermore, this assay endpoint can be referred to as a secondary readout, because this assay has produced multiple assay endpoints where this one serves a background control function. To generalize the intended target to other relatable targets, this assay endpoint is annotated to the background measurement intended target family, where the subfamily is internal marker.
Human liver HepG2 cells are transiently transfected with multiple reporter transcription units (MRTUs) in 6-well plates using FuGene 6 reagent (Roche; 3 ml FuGene/1 mg DNA). The MRTU constructs are regulated by a cis-regulating element (promoter). […] A major difference between the CIS and TRANS system is that in CIS activities of endogenous TFs are measured, whereas the TRANS assay evaluates changes in activities of exogenous, chimeric NR-Gal4 proteins. […] At the end of 24 hour incubation, total RNA was isolated using TriZol reagent (Invitrogen). The isolated RNA is then reverse-transcribed using oligo(dT) primer and Mo-MLV reverse transcriptase (Invitrogen) with DNAse I (Ambion) treatment for 30 min. The one-tenth of the produced cDNA was amplified by PCR using Taq DNA polymerase (Invitrogen) and two reporter sequence-specific primers. The PCR products were fluorescently labeled by primer extension with 6-arboxyfluorescein (6-FAM) 5'-labeled reporter sequence-specific primer (2 min at 95 C, 20 s at 68 C and 10 min at 72 C) and these products were digested with 5U of HpaI (New England Biolabs) for 2h at 37 C. The fragments were purified using Qiaquick PCR columns (Qiagen), analyzed on an ABI 3130xL genetic analyzer (Applied Biosystems) with peak positions identified by using a set of X-rhodamine (ROX)-labeled MapMarker1000 molecular weight standards (BioVentures). The raw capillary electrophoresis data was processed using Attagraph software (Attagene).

SMILES	outcome	AC50
C=CCc1ccc(OC(=O)Cc2ccccc2)c(OC)c1	inactive	
Nc1ccc(Cl)c(Cl)c1	inactive	
c1ccc(Nc2ccc3ccccc3c2)cc1	inactive	
C=CC(=O)OCCO	inactive	
C=C(Cl)CCl	inactive	
[CH3][Sn]([CH3])([Cl])[Cl]	inactive	
CCCCNP(N)(N)=S	inactive	
Oc1cc(Cl)ccc1Cl	inactive	
COc1cc(OC)c(OC)cc1C=O	inactive	
C[C@]12CC[C@H]3[C@@H](CC[C@@]45O[C@@H]4C(O)=C(C#N)C[C@]35C)[C@@H]1CC[C@@H]2O		100 µM (active)
CC(=O)c1cc2c(cc1C)C(C)(C)C(C)CC2(C)C (stereo not given)		28.1 µM (active)
Oc1ccc(Cl)cc1	inactive	
C=CC(=O)OC	inactive	
CCC(Br)(CC)C(=O)NC(N)=O	inactive	
CCCCCCCCCCCC#N		103 µM (active)
NNc1ccccc1	inactive	
CCCCCCCCCCCCCCCC[N+](C)(C)C		48.9 µM (active)
C[N+](C)=CCl	inactive	
c1ccc(P(c2ccccc2)c2ccccc2)cc1	inactive	
CCc1cccc(C)c1N(C(=O)CCl)[C@@H](C)COC	inactive	

SMILES	outcome	AC50
Nc1ccccc1C(=O)Oc1ccc2ccccc2c1		77 µM (active)
C[C@]12CC[C@H](O)C[C@H]1CC[C@@H]1[C@@H]2C[C@@H](O)[C@]2(C)[C@@H](C3=CC(=O)OC3)CC[C@]12O		0.72 µM (active)
Nc1ccccc1C(=O)OCCc1ccccc1	inactive	
CC(C)(O)C#N	inactive	
CC[N+](=O)[O-]	inactive	
O=C(O)CCl	inactive	
O=C(O)C(Br)Br	inactive	
O=C(NCNC(=O)NC1C(=O)NC(=O)N1CO)NC1C(=O)NC(=O)N1CO (stereo not given)	inactive	
c1cc(OCC2CO2)ccc1Cc1ccc(OCC2CO2)cc1 (stereo not given)		49.6 µM (active)
CN(N=O)c1ccccc1	inactive	
Oc1ccc(C2(c3ccc(O)cc3)c3ccccc3-c3ccccc32)cc1		17.7 µM (active)
O=S(=O)(c1ccccc1)c1ccccc1	inactive	
N#CCCCl	inactive	
CC1CCC(=O)O1 (stereo not given)	inactive	
O=C1C=CC(=O)C=C1	inactive	
Nc1ccc(-c2ccc(N)c(N)c2)cc1N	inactive	
Cl/C=C\CCl	inactive	
C[C@]12CCC(=O)C(O)=C1CC[C@@H]1[C@@H]2CC[C@]2(C)C(=O)CC[C@@H]12	inactive	
S=c1[nH]c2ccccc2[nH]1	inactive	
[Cl][Sb]([Cl])[Cl]	inactive	
